Test results reported in the supplement of paper PMC6555819.

Experiments:
Test in all cases: PBM binding z-score (relative to random genomic background probes); higher = stronger binding; sequences stand for … in GC…GCGATTGACAGCGTAGAATGAAGG
[1] = system: FXR:RXRa (NR concentration 270 nM, RXRa partner concentration 90 nM)
Outline: (§1)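 Ligand-free nuclear receptor dimers were applied to custom Agilent 4×180K protein-binding microarrays whose double-stranded probes carried direct-repeat seeds, single-nucleotide variants, half-site ablations and random human genomic background sequences in 34-nt variable regions. Incubation lasted 1 h. Binding z-scores were computed against the random background probes from regression-normalized fluorescence.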

[2] = system: LXRa:RXRa (NR concentration 270 nM, RXRa partner concentration 90 nM)
Outline: as §1

[3] = system: LXRa homodimer (NR concentration 270 nM)
Outline: as §1

[4] = system: LXRb:RXRa (NR concentration 270 nM, RXRa partner concentration 90 nM)
Outline: as §1

[5] = system: LXRb homodimer (NR concentration 270 nM)
Outline: as §1

[6] = system: PPARa:RXRa (NR concentration 270 nM, RXRa partner concentration 90 nM)
Outline: as §1

[7] = system: PPARg:RXRa (NR concentration 180 nM, RXRa partner concentration 90 nM)
Outline: as §1

[8] = system: PPARg:RXRa 270nM:90nM, anti-RXR (NR concentration 270 nM, RXRa partner concentration 90 nM)
Outline: as §1

[9] = system: PPARg:RXRa 30nM:10nM, anti-RXR (NR concentration 30 nM, RXRa partner concentration 10 nM)
Outline: as §1

[10] = system: PPARg:RXRa 90nM:30nM, anti-RXR (NR concentration 90 nM, RXRa partner concentration 30 nM)
Outline: as §1

[11] = system: PPARg:RXRa DBDmut IVT, anti-RXR (DBD mutation: RXRa K156A/R161A, NR concentration 270 nM, RXRa partner concentration 90 nM)
Outline: as §1

[12] = system: PPARg:RXRa IVT, anti-PPARg (NR concentration 270 nM, RXRa partner concentration 90 nM)
Outline: as §1

[13] = system: PPARg DBDmut:RXRa IVT, anti-PPARg (DBD mutation: PPARg1 K132A/R137A, NR concentration 270 nM, RXRa partner concentration 90 nM)
Outline: as §1

[14] = system: PPARg DBDmut IVT, anti-PPARg (DBD mutation: PPARg1 K132A/R137A, NR concentration 270 nM)
Outline: as §1

[15] = system: PPARg homodimer (NR concentration 180 nM)
Outline: as §1

[16] = system: PXR:RXRa (NR concentration 270 nM, RXRa partner concentration 90 nM)
Outline: as §1

[17] = system: PXR homodimer (NR concentration 270 nM)
Outline: as §1

[18] = system: RARa:RXR (NR concentration 270 nM, RXRa partner concentration 90 nM)
Outline: as §1

[19] = system: RARa homodimer (NR concentration 270 nM)
Outline: as §1

[20] = system: RARb:RXRa (NR concentration 270 nM, RXRa partner concentration 90 nM)
Outline: as §1

Row | Sequence | PBM binding z-score [1] | PBM binding z-score [2] | PBM binding z-score [3] | PBM binding z-score [4] | PBM binding z-score [5] | PBM binding z-score [6] | PBM binding z-score [7] | PBM binding z-score [8] | PBM binding z-score [9] | PBM binding z-score [10] | PBM binding z-score [11] | PBM binding z-score [12] | PBM binding z-score [13] | PBM binding z-score [14] | PBM binding z-score [15] | PBM binding z-score [16] | PBM binding z-score [17] | PBM binding z-score [18] | PBM binding z-score [19] | PBM binding z-score [20]
1 | GCGACTGGGGCAAAGCAGGTAACCATAAGGTTGG | -0.15 | -0.576 | -0.622 | -0.339 | -0.997 | 0.96 | 1.1 | 1.08 | -0.433 | 0.285 | 4.21 | 3.7 | -0.574 | -0.498 | -0.0633 | -0.292 | -0.741 | 0.385 | -0.971 | 0.691
2 | CCGACTGGGGCAGTAAGGTTACCATACCATCCGG | 0.252 | -0.0103 | -0.54 | -0.134 | -0.789 | 1.16 | 1.03 | 1.17 | -0.0768 | 0.343 | 2.7 | 2.69 | -1.07 | -1.44 | 0.0978 | 0.28 | -0.0319 | 0.762 | -0.538 | 1.34
3 | TCGAGTAGGTTACCATTGGGGCATTCAGCTTTCT | 0.101 | 1.68 | -0.373 | 0.964 | -0.492 | 0.792 | 0.0586 | 1.23 | 0.995 | 1.17 | 3.26 | 2.88 | -0.0492 | -0.763 | -0.00669 | 0.0838 | -0.677 | 0.409 | -0.577 | 0.817
4 | TAGCCTAGGTAATTCAGGGGCCAGTATAGAAAGC | -0.449 | -0.444 | -0.517 | -0.109 | -0.53 | -0.0424 | 0.145 | -0.169 | -0.327 | -0.103 | -0.0164 | 0.234 | 0.0188 | -0.116 | -0.334 | -0.507 | -0.545 | -0.256 | -0.299 | 0.0227
5 | GTAACGAGGGCATTCGAGTTGATAGCATGGCGAT | 1.83 | 1.91 | -0.134 | 0.286 | -0.321 | 1.72 | 1.12 | 0.912 | 0.115 | 0.712 | 3.16 | 2.66 | 0.308 | -0.0825 | -0.229 | 3.76 | 2.23 | 0.683 | -0.277 | 1.89
6 | ATCTCTAGGTAACAAGTTCAGTGCAAGAGAGGAC | 0.558 | 0.749 | 0.739 | 0.611 | 0.89 | 1.5 | 1.32 | 1.86 | 0.692 | 1.45 | 3.44 | 2.92 | 1.24 | 1.13 | 1.36 | 1.87 | 2.67 | 0.985 | 1.05 | 1.69
7 | TCATATAGGTAAACAGGTCAAAGTCCGTAAGTTA | 2.74 | 3.19 | 2.04 | 3.12 | 0.433 | 4.55 | 5.08 | 5.37 | 4.97 | 5.43 | 5.17 | 5.48 | 3.64 | 1.86 | 2.44 | 2.77 | 0.953 | 3.52 | 1.47 | 2.8
8 | CGAACTAGGTCAGATCAGGACAGTGAAGGATGAT | 2.96 | 0.93 | -0.182 | 0.466 | -0.387 | 3.07 | 5.57 | 4.64 | 1.82 | 3.82 | 7.59 | 7.23 | 0.934 | 0.164 | 1.18 | 1.83 | 0.129 | 1.19 | -0.0983 | 3.17
9 | CGAACTAGGTCAGCCAGGACAGTGAATACATTGA | 1.87 | 0.875 | 0.291 | 0.649 | -0.648 | 3.55 | 6.1 | 5.28 | 2.28 | 4.35 | 7.76 | 7.73 | 1.49 | 0.655 | 1.34 | 0.744 | -0.0382 | 0.595 | 0.0532 | 3.45
10 | CGTCCAAGGTCAATGCTAGGTCAGTGTAAGCATT | 6.38 | 5.59 | 2.58 | 4.11 | 0.681 | 5 | 3.55 | 4.67 | 1.23 | 2.97 | 3.19 | 3.97 | 0.641 | -0.396 | 6.64 | 4.83 | 2.1 | 5.95 | 1.32 | 5.13
11 | CGAACTAGGTCAGAACAGGACAGTGGAGGATGAT | 1.69 | 0.958 | -0.201 | 0.242 | -0.2 | 2.93 | 5.08 | 4.33 | 1.86 | 3.73 | 7.32 | 7.18 | 1.32 | 0.317 | 0.748 | 0.65 | -0.155 | 0.722 | 0.321 | 2.99
12 | GCGACTGGGGCAAAGCAAGTTACCATAAGGTTGG | -0.106 | -0.224 | -0.376 | -0.3 | -0.665 | 0.868 | 0.964 | 1.1 | -0.269 | 0.301 | 4.67 | 3.4 | -0.185 | -1.06 | 0.355 | -0.0344 | -0.458 | 0.375 | -0.721 | 0.659
13 | CGTCCATGGTCAAGGTCAGTGAAAGAGACTCGAA | 1.92 | 1.67 | 0.03 | 1.6 | -0.273 | 2.38 | 1.13 | 1.68 | 0.0317 | 0.977 | 0.484 | 1.54 | -0.688 | -0.778 | 1.17 | 1.78 | 0.42 | 2.23 | 0.236 | 3.59
14 | CGTCCAAGGTCCGAGAGGTCAGTGAATGCCGAGT | 2.4 | 1.89 | 1.06 | 1.86 | -0.631 | 2.26 | -0.135 | 0.688 | -0.759 | -0.083 | -0.0478 | 0.0193 | -1.25 | -0.955 | 2.31 | 3.19 | 1.56 | 2.87 | 0.494 | 3.23
